In the supplement of paper PMC6411743:
± gives the standard deviation of the averaged measurements. Targets with the largest changes are over-represented here; the source holds about 6,200 in all.

Compound: Nc1ncnc2c1ncn2[C@@H]1O[C@H](COP(=O)(O)OP(=O)(O)NP(=O)(O)O)[C@@H](O)[C@H]1O [adenylyl imidodiphosphate]
Assay: NP40-soluble protein abundance relative to vehicle (solubility fold change) (ratio); higher = more soluble protein in presence of AMP-PNP
Method in brief: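 Values are fold changes against the detergent-processed vehicle, based on vsn-normalised intensities. Jurkat crude lysate was treated at eight concentrations from 0.1 to 10 mM (10 min at room temperature, then 3 min at 37 °C), solubilised with 0.8% NP40 and benzonase, ultracentrifuged and analysed by TMT-labelled LC-MS/MS over three independent experiments.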

Chain of UniProt O00629 (O00629 whole entry): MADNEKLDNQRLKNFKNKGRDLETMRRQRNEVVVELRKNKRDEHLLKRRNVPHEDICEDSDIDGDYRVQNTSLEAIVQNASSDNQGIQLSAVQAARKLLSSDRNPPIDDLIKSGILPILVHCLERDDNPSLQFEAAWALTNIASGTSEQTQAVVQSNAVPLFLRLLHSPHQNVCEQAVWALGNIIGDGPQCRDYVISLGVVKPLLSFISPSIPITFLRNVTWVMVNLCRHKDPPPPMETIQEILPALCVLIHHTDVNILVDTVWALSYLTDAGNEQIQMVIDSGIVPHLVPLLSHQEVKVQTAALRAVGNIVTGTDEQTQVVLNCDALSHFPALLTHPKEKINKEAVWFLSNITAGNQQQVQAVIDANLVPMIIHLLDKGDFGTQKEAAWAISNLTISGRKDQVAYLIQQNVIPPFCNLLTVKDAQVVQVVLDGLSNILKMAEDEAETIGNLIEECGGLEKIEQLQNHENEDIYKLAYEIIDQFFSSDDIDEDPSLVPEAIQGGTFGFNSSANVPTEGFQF
Chain of UniProt P24864 (P24864 whole entry, one chain of several): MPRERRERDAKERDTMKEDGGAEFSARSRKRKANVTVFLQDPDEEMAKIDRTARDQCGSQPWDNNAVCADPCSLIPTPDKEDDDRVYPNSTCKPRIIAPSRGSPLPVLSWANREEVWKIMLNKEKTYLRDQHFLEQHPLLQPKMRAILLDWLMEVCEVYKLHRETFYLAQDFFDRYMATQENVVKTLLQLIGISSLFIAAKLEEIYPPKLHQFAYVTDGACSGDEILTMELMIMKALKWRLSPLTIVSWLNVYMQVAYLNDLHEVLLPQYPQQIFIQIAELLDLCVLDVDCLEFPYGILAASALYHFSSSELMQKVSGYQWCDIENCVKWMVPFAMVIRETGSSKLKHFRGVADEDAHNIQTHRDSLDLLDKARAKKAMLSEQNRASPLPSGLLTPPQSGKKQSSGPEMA
Chain of UniProt Q9UKV3 (Q9UKV3 whole entry, one chain of several): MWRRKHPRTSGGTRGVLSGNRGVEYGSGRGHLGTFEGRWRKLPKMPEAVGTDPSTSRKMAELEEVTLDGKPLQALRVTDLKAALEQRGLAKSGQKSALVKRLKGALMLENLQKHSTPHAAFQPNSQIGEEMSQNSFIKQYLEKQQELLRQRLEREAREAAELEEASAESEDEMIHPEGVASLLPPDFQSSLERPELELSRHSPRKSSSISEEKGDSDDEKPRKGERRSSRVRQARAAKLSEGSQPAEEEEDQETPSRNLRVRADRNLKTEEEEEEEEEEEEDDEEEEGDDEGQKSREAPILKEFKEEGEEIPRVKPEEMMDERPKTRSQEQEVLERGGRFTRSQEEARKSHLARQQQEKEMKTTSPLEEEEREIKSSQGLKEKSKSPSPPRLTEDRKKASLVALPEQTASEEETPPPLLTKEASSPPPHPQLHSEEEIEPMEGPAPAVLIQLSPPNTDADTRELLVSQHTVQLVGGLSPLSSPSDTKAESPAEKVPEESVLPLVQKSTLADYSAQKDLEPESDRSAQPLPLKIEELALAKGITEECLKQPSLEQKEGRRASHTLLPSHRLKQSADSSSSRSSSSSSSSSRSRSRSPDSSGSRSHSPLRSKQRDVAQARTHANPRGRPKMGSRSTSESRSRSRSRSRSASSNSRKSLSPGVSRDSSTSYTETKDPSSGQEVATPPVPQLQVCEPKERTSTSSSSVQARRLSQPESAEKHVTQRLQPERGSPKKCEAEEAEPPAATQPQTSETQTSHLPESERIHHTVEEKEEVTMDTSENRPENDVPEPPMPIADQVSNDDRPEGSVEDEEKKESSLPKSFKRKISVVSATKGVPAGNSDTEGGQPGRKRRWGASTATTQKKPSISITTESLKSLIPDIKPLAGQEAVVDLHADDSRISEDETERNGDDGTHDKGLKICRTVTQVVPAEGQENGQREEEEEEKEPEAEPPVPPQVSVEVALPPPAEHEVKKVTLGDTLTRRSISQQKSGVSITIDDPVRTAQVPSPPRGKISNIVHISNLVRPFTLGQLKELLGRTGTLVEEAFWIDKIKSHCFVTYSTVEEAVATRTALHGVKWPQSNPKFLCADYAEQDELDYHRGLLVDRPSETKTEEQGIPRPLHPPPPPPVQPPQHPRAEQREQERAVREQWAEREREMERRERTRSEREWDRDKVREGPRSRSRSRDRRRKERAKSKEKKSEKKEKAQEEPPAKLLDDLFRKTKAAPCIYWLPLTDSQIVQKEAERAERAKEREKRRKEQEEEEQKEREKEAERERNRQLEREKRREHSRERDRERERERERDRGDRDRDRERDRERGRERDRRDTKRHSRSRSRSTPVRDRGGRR
Chain of UniProt P48444 (P48444 whole entry, one chain of several): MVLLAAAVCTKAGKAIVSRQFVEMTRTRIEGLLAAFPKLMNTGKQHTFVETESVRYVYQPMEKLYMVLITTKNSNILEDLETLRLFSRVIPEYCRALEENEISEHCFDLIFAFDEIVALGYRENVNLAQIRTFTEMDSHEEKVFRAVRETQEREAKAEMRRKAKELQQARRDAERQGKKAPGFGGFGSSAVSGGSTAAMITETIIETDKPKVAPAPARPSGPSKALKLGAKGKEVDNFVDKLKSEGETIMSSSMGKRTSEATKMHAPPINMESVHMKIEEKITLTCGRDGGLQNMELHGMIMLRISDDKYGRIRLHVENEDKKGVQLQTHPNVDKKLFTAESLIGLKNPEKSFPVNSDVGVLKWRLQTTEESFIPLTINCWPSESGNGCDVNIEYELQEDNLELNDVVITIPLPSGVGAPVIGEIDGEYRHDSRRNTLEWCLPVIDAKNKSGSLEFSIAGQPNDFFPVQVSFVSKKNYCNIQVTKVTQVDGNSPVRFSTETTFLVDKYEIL
Chain of UniProt Q13227 (Q13227 whole entry, one chain of several): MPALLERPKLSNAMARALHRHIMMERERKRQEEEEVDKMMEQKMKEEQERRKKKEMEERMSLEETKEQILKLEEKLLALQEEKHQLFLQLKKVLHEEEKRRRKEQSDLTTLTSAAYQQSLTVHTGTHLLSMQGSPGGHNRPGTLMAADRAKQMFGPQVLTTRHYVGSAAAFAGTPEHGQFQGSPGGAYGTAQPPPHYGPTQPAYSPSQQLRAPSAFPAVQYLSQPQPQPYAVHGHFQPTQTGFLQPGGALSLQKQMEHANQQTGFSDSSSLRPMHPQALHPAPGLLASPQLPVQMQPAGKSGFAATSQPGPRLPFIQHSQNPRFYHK
Chain of UniProt O95232 (O95232 whole entry, one chain of several): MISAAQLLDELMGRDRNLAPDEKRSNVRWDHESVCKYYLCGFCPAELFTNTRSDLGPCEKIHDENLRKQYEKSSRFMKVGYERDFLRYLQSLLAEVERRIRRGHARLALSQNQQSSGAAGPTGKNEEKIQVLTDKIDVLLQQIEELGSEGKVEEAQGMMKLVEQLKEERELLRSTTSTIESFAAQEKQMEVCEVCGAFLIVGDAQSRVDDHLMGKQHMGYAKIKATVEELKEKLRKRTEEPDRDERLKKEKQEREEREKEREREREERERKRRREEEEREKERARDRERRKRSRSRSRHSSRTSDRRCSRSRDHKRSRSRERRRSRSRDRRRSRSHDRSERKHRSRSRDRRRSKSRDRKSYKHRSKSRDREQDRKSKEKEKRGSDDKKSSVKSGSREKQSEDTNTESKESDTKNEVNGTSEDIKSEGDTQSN
Chain of UniProt O14735 (O14735 whole entry): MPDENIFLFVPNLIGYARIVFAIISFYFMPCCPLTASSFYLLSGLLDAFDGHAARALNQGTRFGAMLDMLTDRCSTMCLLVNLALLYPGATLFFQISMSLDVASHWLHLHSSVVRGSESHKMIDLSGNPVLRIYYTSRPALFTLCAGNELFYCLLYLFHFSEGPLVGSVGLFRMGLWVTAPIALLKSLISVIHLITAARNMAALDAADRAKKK
Chain of UniProt P13798 (P13798 whole entry, one chain of several): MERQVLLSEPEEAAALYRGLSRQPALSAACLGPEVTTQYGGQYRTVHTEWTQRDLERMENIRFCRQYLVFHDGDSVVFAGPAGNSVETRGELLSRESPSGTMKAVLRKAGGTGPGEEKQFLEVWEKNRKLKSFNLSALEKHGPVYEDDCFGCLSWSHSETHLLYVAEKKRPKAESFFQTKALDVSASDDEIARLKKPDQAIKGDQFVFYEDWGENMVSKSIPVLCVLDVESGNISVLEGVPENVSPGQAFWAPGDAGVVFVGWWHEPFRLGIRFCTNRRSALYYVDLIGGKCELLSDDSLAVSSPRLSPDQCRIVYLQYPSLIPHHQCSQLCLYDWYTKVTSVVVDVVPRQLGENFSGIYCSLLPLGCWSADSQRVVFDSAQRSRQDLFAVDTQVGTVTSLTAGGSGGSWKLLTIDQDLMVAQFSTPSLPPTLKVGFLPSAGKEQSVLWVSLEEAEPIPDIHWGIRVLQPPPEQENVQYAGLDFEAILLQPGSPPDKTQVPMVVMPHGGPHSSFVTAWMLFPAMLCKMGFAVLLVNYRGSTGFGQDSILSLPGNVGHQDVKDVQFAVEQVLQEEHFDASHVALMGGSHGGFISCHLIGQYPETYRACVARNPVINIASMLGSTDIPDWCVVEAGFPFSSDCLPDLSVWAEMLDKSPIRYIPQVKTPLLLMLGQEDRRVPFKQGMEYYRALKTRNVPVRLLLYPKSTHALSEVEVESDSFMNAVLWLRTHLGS
Chain of UniProt O75264 (O75264 whole entry, one chain of several): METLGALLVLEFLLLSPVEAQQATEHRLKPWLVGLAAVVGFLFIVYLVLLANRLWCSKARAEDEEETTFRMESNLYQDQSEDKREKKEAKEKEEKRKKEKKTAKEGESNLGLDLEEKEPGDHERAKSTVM
Chain of UniProt Q96C57 (Q96C57 whole entry, one chain of several): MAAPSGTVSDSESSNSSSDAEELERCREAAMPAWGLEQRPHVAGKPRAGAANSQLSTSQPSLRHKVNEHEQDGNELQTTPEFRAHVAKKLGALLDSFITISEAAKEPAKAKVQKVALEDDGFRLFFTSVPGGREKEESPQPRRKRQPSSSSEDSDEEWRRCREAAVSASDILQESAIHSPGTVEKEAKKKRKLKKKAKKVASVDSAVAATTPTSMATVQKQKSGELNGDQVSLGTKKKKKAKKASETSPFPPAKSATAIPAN

Target	NP40-soluble protein abundance (concentration: 1mM)	NP40-soluble protein abundance (concentration: 2mM)	NP40-soluble protein abundance (concentration: 4mM)	NP40-soluble protein abundance (concentration: 6mM)	NP40-soluble protein abundance (concentration: 8mM)	NP40-soluble protein abundance (concentration: 10mM)
F5GXC5|H3BUJ1|Q8TB96 (UniProt Q8TB96)	1.01 ± 0.017	1.02 ± 0.054	1.01 ± 0.037	1.008 ± 0.0079	1.01 ± 0.024	0.996 ± 0.023
H0YHA7|J3QQ67|Q07020|Q07020-2 (UniProt Q07020)	1.02 ± 0.038	0.9774 ± 0.0023	1.01 ± 0.086	0.9115 ± 0.0037	0.766 ± 0.042	1.04 ± 0.082
UniProt O60504-2|O60504	1.03 ± 0.013	0.999 ± 0.018	1.04 ± 0.018	1.03 ± 0.029	1.02 ± 0.029	1.02 ± 0.025
KPNA4 (UniProt O00629)	1.07 ± 0.029	1.074 ± 0.0097	1.07 ± 0.016	1.03 ± 0.047	1.05 ± 0.051	1.05 ± 0.037
A8MXP9|P43243 (UniProt P43243)	1.03 ± 0.033	1.07 ± 0.016	1.05 ± 0.016	1.07 ± 0.042	1.08 ± 0.025	1.1 ± 0.028
E7EUU4|E7EX73|E9PGM1|Q04637-8|Q04637-4 (UniProt Q04637)	1.06 ± 0.036	1.12 ± 0.039	1.12 ± 0.045	1.14 ± 0.063	1.15 ± 0.039	1.17 ± 0.056
SCO2 (UniProt O43819)	0.972 ± 0.0067	0.949 ± 0.054	0.991 ± 0.04	0.95 ± 0.027	0.936 ± 0.015	0.934 ± 0.045
B0YIW6|P48444 (UniProt P48444)	0.98 ± 0.015	0.931 ± 0.045	0.949 ± 0.01	0.9391 ± 0.0089	0.9554 ± 0.0037	0.921 ± 0.017
CHMP2A (UniProt O43633)	0.949 ± 0.013	1.02 ± 0.094	0.936 ± 0.021	0.966 ± 0.043	0.971 ± 0.031	0.915 ± 0.078
G5E994|Q5VW38|Q5VW38-2 (UniProt Q5VW38)	1.026 ± 0.0089	1.01 ± 0.018	0.976 ± 0.02	0.983 ± 0.024	1.01 ± 0.021	1.018 ± 0.0091
A0A0C4DH01|Q9NVU0|Q9NVU0-4|Q9NVU0-5|Q9NVU0-2|Q9NVU0-3 (UniProt Q9NVU0)	1 ± 0.058	1.02 ± 0.019	1.06 ± 0.052	1.03 ± 0.063	1.02 ± 0.064	1.07 ± 0.081
F8VQE1|Q9UHB6|Q9UHB6-2 (UniProt Q9UHB6)	1.17 ± 0.073	1.28 ± 0.2	1.33 ± 0.12	1.39 ± 0.18	1.37 ± 0.17	1.58 ± 0.21
J3KNV1|O60281 (UniProt O60281)	1.02 ± 0.034	1.08 ± 0.024	1.016 ± 0.0028	0.966 ± 0.034	0.968 ± 0.02	0.985 ± 0.041
A0A0A0MTB8|Q8NI36 (UniProt Q8NI36)	1.1 ± 0.06	1.15 ± 0.11	1.37 ± 0.12	1.55 ± 0.11	1.73 ± 0.16	1.78 ± 0.086
G3XAG1|Q96ME7|Q96ME7-3 (UniProt Q96ME7)	1.04 ± 0.064	1.03 ± 0.1	1.17 ± 0.086	1.39 ± 0.083	1.52 ± 0.039	1.64 ± 0.1
RNF113A (UniProt O15541)	1.02 ± 0.038	1.04 ± 0.089	0.999 ± 0.029	0.979 ± 0.017	0.935 ± 0.012	0.973 ± 0.035
I3L4X7|Q13227|Q13227-2 (UniProt Q13227)	0.982 ± 0.029	1.03 ± 0.059	1.02 ± 0.064	1.08 ± 0.067	1.05 ± 0.019	1.1 ± 0.019
CDIPT (UniProt O14735)	0.928 ± 0.062	0.896 ± 0.042	1 ± 0.019	1.01 ± 0.088	1.03 ± 0.073	0.974 ± 0.039
C9J2U0|I3L413|P24864|P24864-2|P24864-3 (UniProt P24864)	0.913 ± 0.0092	0.822 ± 0.076	0.935 ± 0.011	0.936 ± 0.032	0.9933 ± 0.0062	0.953 ± 0.07
B4E0Y9|Q8NBY1|Q9P289 (UniProt Q9P289)	0.999 ± 0.019	1.03 ± 0.059	1.01 ± 0.034	1.05 ± 0.036	1.01 ± 0.045	1.06 ± 0.039
UniProt O75037|O75037-2	1.03 ± 0.042	1.06 ± 0.018	1.04 ± 0.05	1.01 ± 0.04	1 ± 0.032	1.04 ± 0.052
K7EKM7 (UniProt O75264)	1 ± 0.035	0.988 ± 0.015	1 ± 0.038	0.971 ± 0.032	0.9753 ± 0.0085	1.01 ± 0.014
MYO1G (UniProt B0I1T2)	1.14 ± 0.074	1.12 ± 0.11	1.27 ± 0.22	1.34 ± 0.3	1.44 ± 0.43	1.47 ± 0.46
CCNT1 (UniProt O60563)	1.1 ± 0.051	1.19 ± 0.074	1.21 ± 0.064	1.25 ± 0.12	1.31 ± 0.11	1.4 ± 0.14
N4BP1 (UniProt O75113)	1.01 ± 0.014	1.02 ± 0.039	1.02 ± 0.032	0.979 ± 0.027	0.96 ± 0.012	0.954 ± 0.028
F5H7W8|Q96C57 (UniProt Q96C57)	1.17 ± 0.015	1.26 ± 0.088	1.25 ± 0.058	1.29 ± 0.047	1.34 ± 0.062	1.37 ± 0.12
E7EMP6|Q96FZ2 (UniProt Q96FZ2)	1.06 ± 0.015	1.01 ± 0.032	1.04 ± 0.021	0.9875 ± 0.0043	1.01 ± 0.016	1 ± 0.033
C9JIF9|P13798 (UniProt P13798)	0.953 ± 0.027	0.88 ± 0.061	0.915 ± 0.0095	0.903 ± 0.014	0.909 ± 0.022	0.871 ± 0.04
E7EQT4|Q9UKV3-5|S4R3H4|Q9UKV3-3 (UniProt Q9UKV3)	1.05 ± 0.061	1.1 ± 0.021	1.05 ± 0.07	1.03 ± 0.09	0.972 ± 0.04	1.04 ± 0.069
J3KPP4|O95232 (UniProt O95232)	1.02 ± 0.036	1.06 ± 0.058	1.06 ± 0.019	1.22 ± 0.015	1.3 ± 0.039	1.51 ± 0.049
